Bioassay records: PubChem, National Center for Advancing Translational Sciences (NCATS)
KB-V1 MDR tox: qHTS assay for MDR1-selective chemotherapeutics: Primary screen using the drug-selected MDR subline cells KB-V1 | KB-V1 MDR cells viability, CellTiter-Glo, 72 h | Potency, µM (titrated, usually from 46.1 µM), most hits filed as cytotoxic | 400,000 tested, 3.4% active | AID 1347076, 2019; note: nearly all actives have a fitted effect of over 60% in size
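KB-V1 MDR subline cells in DMEM (phenol-red free, 10% FBS) exposed to compounds in qHTS concentration series for 72 h at 37 degrees C. Viability read by CellTiter-Glo luminescence; concentration-effect curves fitted after normalization and correction.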
SW480 rerep: A quantitative high throughput screen for small molecules that induce DNA re-replication in SW480 colon adenocarcinoma cells. SW480 DNA re-replication, Hoechst DNA content imaging, 48 h. Potency, µM (doses to about 46.1 µM), actives largely listed as activators. 340,000 tested, 1.8% active; note: nearly all actives have a fitted effect of over 55% in size
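Hoechst fluorescence of nuclei (405 nm excitation, 500-530 nm emission) measured by plate-scanning imager after 48 hr compound exposure at 37 C; re-replication scored as increased number of nuclei with elevated intensity.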
RGS4 inh: Inhibitors of Regulator of G Protein Signaling (RGS) 4: qHTS | Transcreener GDP fluorescence polarization, RGS4-accelerated GTP hydrolysis | Potency, µM (top dose mostly 114 µM), usual class: inhibitors | Regulator of G-protein signaling 4 (Homo sapiens), P49798 | 390,000 tested, 0.039% active; note: nearly all actives have a fitted effect of over 75% in size
Target sequence (P49798 whole entry, looked up): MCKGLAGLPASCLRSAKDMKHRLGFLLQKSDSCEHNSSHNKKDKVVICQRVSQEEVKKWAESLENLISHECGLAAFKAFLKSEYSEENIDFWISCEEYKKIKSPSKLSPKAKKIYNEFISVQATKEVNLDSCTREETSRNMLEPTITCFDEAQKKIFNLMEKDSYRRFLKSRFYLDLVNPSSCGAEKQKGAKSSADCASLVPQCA
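MLSMR compounds (23 nl, pin-transferred) preincubated 10 min at room temperature with a 500nM (2x) first reagent, then RGS4 at 900nM (2x) plus Transcreener GDP mix added; fluorescence polarization (620/688 nm) read before and after 90 min at 30 °C.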
KB-3-1 tox: qHTS assay for MDR1-selective chemotherapeutics: Primary screen using the parental adenocarcinoma cell KB-3-1. AID 1347075, 2019. KB-3-1 viability, CellTiter-Glo ATP luminescence, 72 h. 400,000 tested, 1.4% active. Potency, µM (series often up to 46.1 µM), actives largely listed as cytotoxic; note: nearly all actives have a fitted effect of over 60% in size
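Viability of parental KB-3-1 cells, measured by CellTiter-Glo luminescence, followed a 72 h incubation at 37 °C with pinned compounds in phenol-red-free DMEM containing 10% FBS.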
PTAP TSG101 blk: qHTS Assay for Iinhibitors of HIV-1 Budding by Blocking the Interaction of PTAP/TSG101 | Potency, µM (highest dose often 115 µM), hits mostly inhibitors | 340,000 tested, under 10 active | Fluorescence polarization, FITC-PTAP peptide / Tsg101 binding | Tumor susceptibility gene 101 protein (Homo sapiens), Q99816 | AID 493005, 2010; active = well fitted inhibition curve with a large enough effect in the main read-out, with a control signal flat, not every such curve was filed as active; inconclusive = small, poorly fitted or top-dose-only effect, or effect the other way, or a change in a side signal; inactive = no such curve, though single readings can be large or run the other way
Target sequence (Q99816 whole entry, looked up): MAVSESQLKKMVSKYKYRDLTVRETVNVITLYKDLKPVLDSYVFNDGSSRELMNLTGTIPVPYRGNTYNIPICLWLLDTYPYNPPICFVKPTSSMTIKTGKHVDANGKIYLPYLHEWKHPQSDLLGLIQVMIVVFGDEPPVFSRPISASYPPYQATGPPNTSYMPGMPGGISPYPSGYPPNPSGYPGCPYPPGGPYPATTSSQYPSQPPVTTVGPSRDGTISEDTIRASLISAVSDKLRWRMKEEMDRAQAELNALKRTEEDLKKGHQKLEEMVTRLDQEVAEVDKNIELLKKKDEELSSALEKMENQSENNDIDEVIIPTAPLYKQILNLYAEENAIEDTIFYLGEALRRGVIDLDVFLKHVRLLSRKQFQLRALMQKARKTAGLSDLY
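Fluorescence anisotropy tracks displacement of a FITC-tagged PTAP peptide (50 nM) from the Tsg101 binding domain (10 uM), following a 20 min room-temperature incubation at pH 7.5.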
MCF10A rerep: A quantitative high throughput screen for small molecules that induce DNA re-replication in MCF 10a normal breast cells; MCF 10A DNA re-replication, Hoechst nuclear intensity, 48 h; 350,000 tested, 2.9% active; AID 624296, 2012; Potency, µM (doses to about 46.1 µM), most hits filed as activators; note: nearly all actives have a fitted effect of over 50% in size
Numbers stand for hits; 0 = inactive; ? = inconclusive; - = not tested or not shown; ! = not active in a repeat; [ ] = dose if it differs, or a comment. Shown are actives, neighbours in structure and some others; about 6.6% of the full set was active somewhere. Unless noted, calls come from the whole dose curve; as a rule, active = well fitted curve in the direction sought with a large enough effect; inconclusive = small, poorly fitted or top-dose-only effect, or another doubt; inactive = no such curve, though single readings can be large; an effect the other way counts as inactive or inconclusive.

SMILES	KB-V1 MDR tox	SW480 rerep	RGS4 inh	KB-3-1 tox	PTAP TSG101 blk	MCF10A rerep
Cc1sc(NC(=O)CSc2ncn(-c3ccccc3)n2)nc1-c1ccccc1	23.1µM	0	0	?	0	0
CC(C)(C)OC(=O)NCCc1nnc(SCc2ccccc2Cl)o1	0	0	0	0	0	0
Cc1cc(C)n2c(SCC(=O)NCc3ccco3)nnc2n1	0	0	0	0	0	0
Cc1ccc(-c2n[nH]c(=S)n2C)cc1	16µM	0	0	?	0	0
CCS(=O)(=O)NCCc1csc2nc(-c3ccc(OC)cc3)nn12	-	-	0	-	-	-
Cc1cc(C)c(NC(=O)CNC(=O)CN(C)Cc2ccc(Br)s2)c(C)c1	16µM	0	0	0	0	0
O=C(c1cc2ccccc2o1)N1CCN(CCOc2ccccc2)CC1	0	0	0	0	0	0
COc1ccccc1NC(=O)N1CCN(c2ccccn2)CC1	0	0	0	0	0	0
CC(C)CCNC(=O)C(=O)Nc1ccc2c(c1)N(S(=O)(=O)c1cccs1)CCC2	?	?	0	5.8µM	0	?
CCCCCCCCCCCCCCCC[n+]1ccc(CC(O)c2c(C)[nH]c3ccccc23)c2ccccc21 (configuration not stated)	16µM	-	-	16µM	-	-
Cc1onc(-c2ccccc2Cl)c1C(=O)N1CCc2ccccc21	23µM	0	0	0	0	0
COc1ccc(N(CC(=O)Nc2ccccc2OC)S(=O)(=O)c2ccc(NC(C)=O)cc2)cc1	?	18µM	0	21µM	0	13µM
O=C(NCc1ccc(Cl)cc1)c1cc2ccccc2o1	-	-	0	-	-	-
Cn1c(=O)c(=O)n(C)c2cc(N3CCCC3)c(NC(=O)c3ccc(C(C)(C)C)cc3)cc21	0	-	0	0	-	-
Cc1ccc(C)c2nc(Cl)c(C3NC(=O)c4ccccc4N3)cc12 (configuration not stated)	?	0	0	?	0	?
CSc1nc(Cl)c(C#N)c(-c2ccc(C)cc2)n1	0	0	0	0	0	0
C=C1C(=O)O[C@H]2[C@H]1[C@H](OC(=O)/C(C)=C\C)C[C@]1(CO1)[C@@H]1[C@H](OC(C)=O)C=C(C)[C@]21O	0	?	0	0	0	3.26µM
CCCN1CNc2c(c(=O)[nH]c(=S)n2CCc2ccc(OCC)c(OCC)c2)C1	-	-	0	-	-	-
c1ccc(-c2nnc(SCc3nc4ccccc4[nH]3)n2Cc2ccco2)nc1	2.59µM	0	0	0	0	0
COC(=O)CN1C(=O)CSc2ccc(S(=O)(=O)Nc3cccc(Cl)c3C)cc21	-	-	0	-	-	-
C=CCn1c(Sc2ccccc2)nc2c1c(=O)[nH]c(=O)n2C	2.31µM	0	0	7.31µM	0	0
CN1CCN(S(=O)(=O)c2cccc(C(=O)N(Cc3nnc(-c4ccc(Cl)cc4)o3)C3CC3)c2)CC1	0	6.5µM	0	0	0	0
CC(=O)NC12CC3CC(C1)CC(C(=O)Nc1cccc(S(=O)(=O)N4CCCCCC4)c1)(C3)C2	15µM	0	0	0	0	0
CCOc1ccc(CN2CCN(CC(O)Cn3c4ccccc4c4ccccc43)CC2)cc1 (configuration not stated)	?	?	0	0	0	?
Cc1cccc(N2CCN(C(c3ccc(F)cc3)c3nnc(-c4ccccc4)o3)CC2)c1C (configuration not stated)	?	-	0	0	-	-
SMILES	KB-V1 MDR tox	SW480 rerep	RGS4 inh	KB-3-1 tox	PTAP TSG101 blk	MCF10A rerep
OCCN1CCN(CCCN2c3ccccc3Sc3ccc(Cl)cc32)CC1	?	?	?	0	0	21µM!
Cc1ccc(CCNC(=O)c2sc3ncccc3c2-n2c(C)ccc2C)cc1	0	-	0	0	-	-
CCc1ccc(CN(Cc2ccco2)c2cnc(S(C)(=O)=O)nc2C(=O)Nc2c(C)cccc2C)cc1	0	-	0	0	-	-
COc1ccc(N2CCN(c3nc4ccc(C)cc4n4nnnc34)CC2)cc1	-	-	0	-	-	-
Cn1c(SCC(=O)N(C2CCCCC2)C2CCCCC2)nnc1-c1cccs1	0	?	0	?	0	13µM
COc1cccc(Cn2cnc(-c3ccccc3OC)c2C2CC2)c1	18µM	-	-	?	-	-
CCOC(=O)C[C@H]1c2ccccc2S(=O)(=O)N1Cc1ccc(Cl)cc1	16.4µM!	0	0	?	0	0
COc1cc2sc3cc(NCc4ccc5c(c4)OCO5)ccc3c(=O)c2cc1OC	0	?	0	0	-	0
COc1ccc(C(=O)NCC(c2ccc(N(C)C)cc2)N2CCc3ccccc32)cc1OC (configuration not stated)	0	-	0	0	-	-
O=C(NCCc1ccc2c(c1)OCCO2)c1ccc(F)cc1	23µM	-	0	0	0	0
COc1ccc(OC)c(CCNC(=O)CCCn2c(=O)c3cccn3c3ccccc32)c1	-	-	0	-	-	-
COc1cc([C@@H]2OC[C@@H]3[C@H]2CO[C@@H]3c2ccc3c(c2)OCO3)ccc1O	0	0	0	0	0	?
COc1ccc(C(=O)N[C@H](C(=O)OCCCOC(=O)[C@@H](NC(=O)c2ccc(OC)cc2)C(C)C)C(C)C)cc1	0	0	0	0	0	0
CC1(OC(=O)C2CCCC2)C(=O)C=C2C=C(c3ccsc3)N(CC3CC3)C=C2C1=O (configuration not stated)	0	0	0	0	0	0
CN1C(=O)c2ccccc2Sc2ccc(NC(=O)c3ccc(C(F)(F)F)cc3)cc21	0	-	0	0	-	-
Cc1ccc(C(=O)c2oc3ccccc3c2NC(=O)c2cc(-c3ccccc3O)n[nH]2)cc1	0	18.4µM	0	0	0	9.2µM
CCCCn1c(=O)nc2n(-c3ccccc3)c3ccccc3cc-2c1=O	10.3µM	0	0	?	0	0
Cc1ccc2nc(CSc3nc(C)cc(C)c3C#N)[nH]c2c1	0	4.6µM	0	0	0	1.8µM
CC(C)CCCC(C)C1CC(=O)C2=C3CCC4CC(O)CCC4(C)C3CCC21C (configuration not stated)	-	0	-	-	-	?
CC(=O)c1ccc(OCCCC(=O)Nc2ccc(C)c(S(=O)(=O)N(C)C)c2)cc1	23µM	0	0	21µM	0	0
COc1ccc(-n2c(N)c(C(=O)NCc3ccco3)c3nc4ccccc4nc32)cc1OC	0	18µM	0	0	0	16µM
O=C(Nc1cccnc1)c1cccc(S(=O)(=O)N2CCc3ccccc32)c1	10µM	0	0	?	0	0
CC(=O)CSc1nnc2[nH]c(=O)cc(N)n12	?	-	0	0	-	-
O=C(N/N=C\c1cn[nH]c1-c1ccccc1)c1ccc([N+](=O)[O-])cc1	0	4.1µM	0	?	0	0
C=C1CN(C(C(=O)OC)C(C)C)S(=O)(=O)c2ccc(F)cc21 (configuration not stated)	-	-	0	-	-	-
COCCn1c(SCC(=O)NC2CCCC2)nnc1C(C)C	0	0	0	0	0	0
CC(C)(C)C1=CC(O)(c2ccccc2)C=C(C(C)(C)C)C1=O	0	0	0	0	0	5.2µM
